Most compounds without a hit are left out; they make up all but 3.3% or so of the library.
AmpC no deterg: qHTS Inhibitors of AmpC Beta-Lactamase (assay without detergent) | P00811 | AmpC nitrocefin hydrolysis, absorbance 480 nm, 0.0001% Triton | Potency, µM (doses to about 57.1 µM), inactives show at the highest dose activity change, negative = inhibition, most hits filed as inhibitors | 330,000 tested, 0.52% active;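 also: plate controls were no compound for no effect and no enzyme for full effect; nearly all actives have a fitted effect of over 20% in size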
Target sequence (P00811 whole entry, looked up): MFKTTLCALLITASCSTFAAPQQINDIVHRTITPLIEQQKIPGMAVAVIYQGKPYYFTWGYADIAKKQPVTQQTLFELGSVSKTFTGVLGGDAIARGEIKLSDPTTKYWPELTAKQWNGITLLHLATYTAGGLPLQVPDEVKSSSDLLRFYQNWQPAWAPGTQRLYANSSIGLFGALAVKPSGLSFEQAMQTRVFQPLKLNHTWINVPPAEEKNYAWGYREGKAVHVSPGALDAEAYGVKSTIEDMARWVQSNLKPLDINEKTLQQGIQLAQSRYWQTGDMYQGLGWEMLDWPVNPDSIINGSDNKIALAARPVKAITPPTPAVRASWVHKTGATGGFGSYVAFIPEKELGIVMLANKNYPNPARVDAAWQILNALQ
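20 mM phosphate pH 7.0 + 0.01% (detergent screen) or 0.0001% Triton X-100; 5.3 nM AmpC reagent; cpd preinc 15 min RT; nitrocefin (800 uM stock) to start; A480 q20 s × 4 min; Activity was normalised to no-enzyme and no-compound control wells.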
Sm TGR inh: qHTS Assay for the Inhibitors of Schistosoma Mansoni Peroxiredoxins; Potency, µM (series often up to 114 µM), for inactives: top-dose activity change, negative = inhibition, usual class: inhibitors; 360,000 tested, 3% active; purified TGR, DTNB reduction, TNB absorbance 405 nm; also: nearly all actives have a fitted effect of over 60% in size
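TGR 20 nM + NADPH 100 uM (dispensed conc.), cpd preinc 15 min RT; start with NADPH (500 uM addition) then DTNB (15 mM addition). Kinetic TNB absorbance, 405 nm filter. Four-parameter Hill fit across titration.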
AmpC inh detg: qHTS Inhibitors of AmpC Beta-Lactamase (assay with detergent); P00811; AmpC hydrolysis of nitrocefin, absorbance 480 nm, 0.01% Triton; Potency, µM (titrated, usually from 114 µM), for inactives: at the highest dose activity change, negative = inhibition, most hits filed as inhibitors; 370,000 tested, 0.041% active; AID 485294, 2010;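 also: 0% = no-compound wells and -100% = no-enzyme wells; nearly all actives have a fitted effect of over 25% in size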
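20 mM phosphate pH 7.0 + 0.01% (detergent screen) or 0.0001% Triton X-100; 5.3 nM AmpC reagent; cpd preinc 15 min RT; nitrocefin (800 uM stock) to start; A480 q20 s × 4 min; Activity was normalised to no-enzyme and no-compound control wells.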
Starred values were filed as active, the others as inactive; ? = inconclusive; . = no result shown; [ ] = remark or other dose. Calls follow the shape of the dose curve; as a rule, active = well fitted curve in the direction sought with a large enough effect; inconclusive = small, poorly fitted or top-dose-only effect, or another doubt; inactive = no such curve, though single readings can be large; an effect the other way counts as inactive or inconclusive. Unless noted, % is scaled to controls: 0 for no effect and ±100 for the full control effect; potency is read from the fitted curve at half-maximal effect.

SMILES	AmpC no deterg	Sm TGR inh	AmpC inh detg
CCOC(=O)CSc1n[nH]c(NC(C)=O)n1	-11%	-1%	-4%
CCCCN(C(=O)CSc1c(C)c(C)cc(C)c1C)c1c(N)n(CCC)c(=O)[nH]c1=O	-20%	-4%	?
CC1=NN(Cc2ccccc2)C(=O)C1C(c1ccc(Cl)cc1)C(C#N)C#N (stereo unspecified)	-32%	14µM*	?
CCOC(=O)/C(=C/C=C1\Sc2ccccc2N1CC)C(C)=O	19%	-24%	-4%
Cc1ccccc1-c1nc(CN2CCC(C(=O)NCc3ccccc3Cl)CC2)c(C)o1	.	6%	-5%
O=C1C(Cl)=C(N2CCN(c3ccccc3[N+](=O)[O-])CC2)C(=O)c2ccccc21	-50%	1.6µM*	-13%
COc1ccc(CNC(=O)Cn2ccc([N+](=O)[O-])n2)cc1OC	14%	6%	-3%
CCn1c2ccc(F)cc2c2nnc(SCCN3CCCCC3)nc21	-2%	-2%	?
O=C(COC(=O)c1c[nH]c2ccccc12)NC1CCCCC1	-22%	-11%	-2%
CCN1CCN(C(c2ccc(F)cc2)c2c(O)cc(C)n(CCOC)c2=O)CC1 (stereo unspecified)	.	4.5µM*	9%
COCCCNc1oc(/C=C/c2ccccc2)nc1C#N	13%	-31%	-6%
O=C(NC(=S)Nc1cc(C(F)(F)F)ccc1Cl)c1ccccc1	-24%	-12%	-4%
CCOc1ccc(-c2nnc(SCC(=O)NCc3ccccc3Cl)o2)cc1	.	20µM*	22%
O=C1/C(=C\c2cccc(O)c2O)SC(=S)N1Cc1ccccc1	-41%	-4%	-15%
O=C(c1ccco1)N1CCN(C(=O)c2cn(-c3ccccc3)nc2-c2ccc(F)cc2)CC1	149%	-23%	?
CCOC(=O)N1CCN(C(=O)C2CCN(Cc3cccc(OCc4ccccc4)c3)CC2)CC1	205%	0%	-7%
Cc1ccc(N=C2NC(=O)S/C2=C\c2ccco2)cc1	-26%	-30%	-5%
NC(=O)c1ccc(NC(=O)COC(=O)c2c3c(nc4ccccc24)/C(=C\c2cccs2)CCC3)cc1	3.2µM*	-7%	-3%
O=C(CN(Cc1ccccc1)C(=O)CCl)c1cccc(Br)c1	-17%	8.9µM*	?
CC(C)C[C@H](N)c1nnc(S(=O)(=O)Cc2ccc(F)cc2)o1	2µM*	1µM*	1.4µM*
Cc1cc(NCc2ccccn2)n2nc(C)c(-c3ccccc3)c2n1	61%	1%	-1%
Cc1cccc(OCC(=O)Nc2c(C(=O)N3CCN(c4ccccc4F)CC3)oc3ccccc23)c1	.	1%	-6%
O=C(CCl)Nc1cccc2ncccc12	-17%	45µM*	0%
Cc1cc(NC(c2nnc(-c3ccccc3)o2)c2ccccc2F)ccc1Br (stereo unspecified)	.	4%	23%
O=C(O)/C(=C1\OC(=O)c2ccccc21)c1ccccc1	-10%	-2%	-8%
SMILES	AmpC no deterg	Sm TGR inh	AmpC inh detg
Cc1ccc(NC(=O)C(=O)NCc2ccccn2)cc1	-10%	-4%	0%
COc1ccc(C[C@H]2CN3C(=NC[C@H]3Cc3ccccc3)N2CCNC(=O)c2ccc(C)c(Br)c2)cc1	150%	-22%	-3%
Cc1ccc(N2C(=O)NC(=O)/C(=C\c3cc(C)n(-c4cc(C(=O)O)cc(C(=O)O)c4)c3C)C2=O)cc1	-24%	7.9µM*	1%
CN(C)c1ccc(-n2c(CCC(=O)O)ccc2-c2ccccc2)cc1	.	?	-1%
Cc1cccc(CNC(=O)c2ccc(C)c(-n3c(C)nc4cccnc43)c2)c1	.	-2%	4%
O=C(c1cc(Br)ccc1Cl)N1CCN(c2ccc(N3CCOCC3)nn2)CC1	-2%	-11%	?
CC(c1n[nH]c(=S)n1-c1ccccc1)N1CCCCC1 (stereo unspecified)	-14%[11.4 µM]	4%	-11%
COC(=O)c1c(C)[nH]c(/C=N/Nc2ccccc2)c1C	-8%	?	-4%
COc1cccc(-c2nc(CS(=O)(=O)CC(=O)NCCc3cc(OC)ccc3OC)c(C)o2)c1	73%	?	3%
CN(C)S(=O)(=O)N1CCN(CC(=O)Nc2ccc(F)cc2)CC1	-10%	8%	-15%
COc1ccc(C2(CNC(=O)c3ccccc3[N+](=O)[O-])CCOCC2)cc1	30%	.	-3%
Cc1ccc(N2C(=O)C3C(C2=O)C(C(=O)c2ccc(Cl)cc2)N2CCCC32)cc1 (stereo unspecified)	-27%	28µM*	1%
C#CCNC(=O)C1=C[C@@H](C2CC2)C[C@@H](OCCCCO)O1	-3%	?	-4%
O=C(NCc1ccco1)c1ccccc1F	-17%	45µM*	0%
Cc1c(C(C)(C)C)c(C=S)n2ccccc12	-20%	2.2µM*	2%
COCCSc1nnc(NS(=O)(=O)c2ccc(F)cc2)s1	-27%	.	5%
Cc1nn(C)c(C)c1CN(C)C(=O)c1cc2nc(-c3ccco3)cc(C(F)(F)F)n2n1	121%	13µM*	?
Cc1ccc[n+](/C(C(=S)NCc2ccco2)=C(/[O-])c2ccccc2Cl)c1	0%	32µM*	2%
O=c1cc(-c2ccccc2)oc2cc(O)c(O)c(O)c12	-30%	.	.
Cc1ccc(NC(=O)CSc2nc(O)c(Cc3ccccc3)c(=O)n2-c2ccccc2)cc1	11µM*	-1%	-7%
CCOc1ccc2c(c1)n([O-])c1c([n+]2=O)CCCC1	-21%	5.6µM*	6%
O=C(COC(=O)/C=C/c1cccs1)Nc1ccccc1Cl	-13%[11.4 µM]	1%	-8%
Cc1ccc(NC(=O)COc2coc(CN3c4ccccc4CC3C)cc2=O)c(C)c1 (stereo unspecified)	-1%	0%	-19%
C=CCN1C(=O)S/C(=C/c2ccc(Sc3nc4ccccc4[nH]3)o2)C1=O	-32%	-1%	-9%
CN1CCN(c2ccc([N+](=O)[O-])c3no[n+]([O-])c23)CC1	-16%	45µM*	-8%
CCOc1cc(Cl)c(S(=O)(=O)NCc2cccnc2)cc1Cl	12%	-18%	?

Assay outcomes as filed in PubChem.
